For 52 compounds, inhibition results are on record in PubChem BioAssay AID651821 (The Scripps Research Institute Molecular Screening Center, 2012).

About 4,700 (1.3%) of roughly 370,000 compounds were called active.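 The calls were made as follows: active = inhibition above the plate cutoff, the mean of all test compounds on that plate plus 3 SD (cut at about 35% in these data); inactive = the rest.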 The entries come from a sample that favours actives as a whole.

A short description of the assay: small molecules binding CAG repeat RNA – biochemical, fluorescence, primary screen (AID 651821).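 Also: 0% = DMSO alone and 100% = 100 µM mitoxantrone as full dye displacement; higher means more dye released from RNA so lower well fluorescence.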 To be noted: r(CAG) RNA repeat, TO-PRO-1 dye displacement fluorescence; at 3 µM; hits give high values.
As to `O=C(NCc1ccccc1)[C@@H]1CCCN1C(=O)[C@H]1CCCN1C(=O)c1cccc(Cl)c1`, the inhibition (as a rule, the drop in the measured response relative to a control, in per cent) was -1.13% (inactive).

`CCCc1cc(=O)[nH]c(SCC(=O)Nc2ccc(S(=O)(=O)N3CCCC3)cc2)n1`: the inhibition is 15.7% (inactive).

On to `COc1ccc(CCNC(=O)CN2CCC(n3nnc4cc(F)ccc43)CC2)cc1OC`, for which the inhibition was -9.88% (inactive).

As for `Cc1ccc(NC(=O)CSc2nn3c(=O)c(C)nnc3s2)cc1Cl`, the inhibition was 2.36% (inactive).

In the case of `O=S(=O)(Nc1ccc(OC(F)(F)F)cc1)c1cccc2nonc12`, the inhibition was 3.85% (inactive).

With `C#CCN([C@@H](C)C(=O)OCC)S(=O)(=O)c1ccc(Br)cc1F`, the inhibition was 2.12% (inactive).

For the compound `Cc1ccc(S(=O)(=O)/N=C2\C=C(NS(=O)(=O)c3ccc(C)cc3)C(=O)c3ccccc32)cc1`, the inhibition is 59.4% (active).

As to `NS(=O)(=O)c1ccc(CNC(=S)NC(=O)c2ccco2)cc1`, the inhibition is 0.4% (inactive).

As to `COc1ccccc1C1C(C#N)=C(N)Oc2c1c(-c1ccccc1)nn2-c1ccccc1` (configuration not stated), the inhibition was 54.6% (active).

For the compound `COc1ccc(NC(=O)c2cn(-c3ccccc3)nc2SC)cc1`, the inhibition is 5.53% (inactive).

As for `COc1ccc(S(=O)(=O)N(CC(=O)N/N=C/c2ccc(C(=O)O)cc2)Cc2ccccc2)cc1OC`, the inhibition is 25.2% (inactive).

On to `NC(=O)Cc1ccc2sc(-c3ccccc3)nc2c1`, for which the inhibition was 1.7% (inactive).

In the case of `Cc1ccc(S(=O)(=O)N2CC3C(=O)C[C@@H](c4ccccc4Cl)N(S(=O)(=O)c4ccc(C)cc4)C3CC2c2ccccc2)cc1` (some centres not stated), the inhibition was 8.71% (inactive).

On to `Cc1c(NC(=O)Nc2cccc([N+](=O)[O-])c2)c(=O)n(-c2ccccc2)n1C`, for which the inhibition was -1.07% (inactive).

In the case of `CCOC(=O)C1(Cc2ccccc2)CCN(Cc2cn(C(C)=O)c3ccccc23)CC1`, the inhibition is -1.49% (inactive).

On to `COC(=O)Cc1cc(=O)n(-c2nc3ccccc3s2)[nH]1`, for which the inhibition was 60.6% (active).

Consider `CCN(CC)C(=O)CC[C@@H]1CC[C@]2(CCCN(S(=O)(=O)C3CCCCC3)C2)O1`, for which the inhibition was -0.19% (inactive).

On to `COC(=O)C1CN(CC(C)C)CCS(=O)(=O)N1Cc1ccc(C)cc1` (configuration not stated), for which the inhibition was 2.99% (inactive).

Regarding `CCSc1nc(-c2ccc(OC)cc2)cc(-c2ccc(OC)cc2)c1C#N`, the inhibition was 0.76% (inactive).

Regarding `Cc1nnc(SC(C(=O)c2ccccc2)c2ccccc2)[nH]c1=O` (configuration not stated), the inhibition was 4.12% (inactive).

Consider `Cc1ccc(C(=O)COC(=O)c2cccc(N3C(=O)c4c(C)nc5ccccc5c4C3=O)c2)cc1C`, for which the inhibition was 8.76% (inactive).

On to `COC(=O)C(C(=O)OC)c1ccccc1NS(=O)(=O)c1cccc2ccccc12`, for which the inhibition was 6.69% (inactive).

For the compound `COC(=O)C1=C(C)N(Cc2ccccc2C(F)(F)F)C(=NCc2ccc(C(F)(F)F)cc2)NC1c1ccc(F)cc1` (configuration not stated), the inhibition was 1.68% (inactive).

As for `C=CCn1c(N)cc(=O)nc1SCC(=O)Nc1cccc2ccccc12`, the inhibition is 3.99% (inactive).

Regarding `O=C(c1ccncc1)N1CC[C@H]2[C@H](CCCN2Cc2ccc(F)cc2)C1`, the inhibition was -0.17% (inactive).

Turning to `O=C(Cc1ccccc1)Nc1ccc(C(=O)Nc2ccccc2C(=O)O)cc1`, the inhibition was 50.2% (active).

`CC(=O)NC(c1ccccc1)c1nc(-c2cccc(C(C)C)c2)cs1` (configuration not stated): the inhibition is 0.86% (inactive).

Consider `CCc1nnc(NS(=O)(=O)c2ccc(NC(=O)c3cccc(OC(F)(F)C(F)F)c3)cc2)s1`, for which the inhibition is 72.6% (active).

Consider `Cc1ccc(Cc2nnc(SCC(=O)Nc3ccccc3C)[nH]c2=O)cc1`, for which the inhibition is 15.2% (inactive).

`Cc1ccc(C(=O)O)cc1-c1ccc(/C=C2\SC(=O)N(CC(=O)Nc3ccc4c(c3)OCO4)C2=O)o1`: the inhibition is 56% (active).

With `C[C@H]1CN([C@@H](C)CO)C(=O)CCCn2nncc2CO[C@@H]1CN(C)Cc1ccc(Oc2ccccc2)cc1`, the inhibition was 1.78% (inactive).

In the case of `COC(=O)[C@]12C[C@H](CC(=O)NCc3cccs3)C(=O)N(CCc3ccc(OC)c(OC)c3)C1=C[C@H](C(C)C)O[C@@H]2C1CC1`, the inhibition was 3.01% (inactive).

Consider `C=C(C)C#CC(Cc1ccccc1)NCC1CC1` (configuration not stated), for which the inhibition was 0.83% (inactive).

With `O=C(Nc1ccccc1)Nc1nc2ccccc2s1`, the inhibition was 41.3% (active).

Turning to `O=C(NCc1ccccc1)[C@H]1CCCN1C(=O)[C@H]1CCCN1C(=O)c1cc(F)cc(F)c1`, the inhibition is -2.08% (inactive).

Turning to `COC(=O)[C@@]12CCCCC=C1N(CCc1ccc(Cl)cc1)C(=O)[C@H]2CC(=O)NCc1ccc(OC)c(OC)c1`, the inhibition was 8.28% (inactive).

Consider `O=C1c2cccc3cccc(c23)C(=O)N1CCCCCc1n[nH]c(=S)o1`, for which the inhibition was 38.4% (active).

On to `Cc1c[nH]c2cccc(-c3ccc(Cl)cc3)c12`, for which the inhibition was 1.17% (inactive).

On to `O=C(CSc1nnc(SCc2ccc(F)cc2)s1)Nc1ccc(C(=O)O)cc1`, for which the inhibition is 24.4% (inactive).

On to `CC(C)(C)C1C/C(=C/c2ccco2)C(=O)/C(=C/c2ccco2)C1` (configuration not stated), for which the inhibition is 44.8% (active).

In the case of `CCC(C(=O)Nc1c(C)cccc1C)n1c(-c2cc(C)cs2)nc2ccccc21` (configuration not stated), the inhibition is 2.46% (inactive).

As for `N#Cc1c(NC(=O)C2CCCO2)sc2c1CCCCC2` (configuration not stated), the inhibition is -2.89% (inactive).

In the case of `COc1cc(OC)c(C(=O)NNC(=O)c2ccc(NS(=O)(=O)c3cccs3)cc2)cc1OC`, the inhibition was 8.73% (inactive).

Turning to `Cc1ccc(CSc2nnc(SCC(=O)NN=Cc3cc(Br)ccc3F)s2)cc1`, the inhibition is 5.78% (inactive).

Regarding `COc1ccc(-c2nn(-c3ccccc3)cc2/C=C\C(=O)Nc2ccc(C(=O)O)cc2)cc1`, the inhibition is 83.7% (active).

In the case of `O=C(COc1ccccc1)Nc1ccc(C(=O)N2CCCC2)cc1`, the inhibition was -1.86% (inactive).

Regarding `COc1ccccc1C(=O)Nn1cnnc1`, the inhibition was -5.43% (inactive).

For the compound `COc1cc(NC(=O)COc2ccccc2Cl)ccc1NC(=O)C(C)C`, the inhibition was -5.61% (inactive).

As for `C/C(CC(=O)Nc1cccc(C(F)(F)F)c1)=N\NC(=O)C(=O)NCC(C)C`, the inhibition is -2.81% (inactive).

As for `COC(=O)C[C@@H]1CC[C@H]2[C@@H](COc3ccc(NS(=O)(=O)CC(F)(F)F)cc3C(=O)N2C)O1`, the inhibition was 2.52% (inactive).

For `COc1ccc2c(c1)CN1CN(CCc3ccccc3)S(=O)(=O)CC21` (configuration not stated), the inhibition is 3.05% (inactive).

On to `CCOc1ccccc1-n1c(SCC(=O)N2CCCC2)nnc1-c1ccoc1C`, for which the inhibition is -6.11% (inactive).
